From PubChem BioAssay (EPA / NIEHS)
Results filed as inconclusive are left out. The source made the active and inactive calls. Rule for the calls, unless noted: active = hit-call score of the fitted dose curve at least 0.9, where 1 is the maximum; inactive = score below 0.9.

Experiments:
[1] = CCTE_Simmons_MITO_max_resp_rate: CCTE's HepG2 Seahorse XF Respirometric Screening Assay at Maximal Respiratory State [uncoupled], Simmons Lab (AID 2284002); conditions: actives raise or lower the signal
Outline: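 HepG2, Seahorse XF96, maximal OCR post-FCCP. Cpd 125 nM–100 uM final (7 conc), n=3 biological. Kinetic reads every 6 min (3 min mix/3 min measure) over 72 min; fit bidirectional vs DMSO.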

[2] = CCTE_Simmons_MITO_viability: CellTiter-Glo Viability Assessment for CCTE's HepG2 Seahorse XF Respirometric Screening Assay [post-hoc], Simmons Lab (AID 2284007; active = hit-call score of the fitted dose curve at least 0.9, where 1 is the maximum;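 for AC50: cells exposed to chemical for 90 min before the ATP read; actives lower ATP signal relative to DMSO baseline meaning reduced viability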)
Outline: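 Luciferase-coupled ATP luminescence, single endpoint. HepG2, post-respirometry. Compound 125 nM–100 uM final, 7 conc., 90 min. n=3 biological, technical singles. DMSO vehicle/baseline; dichlone 10 nM–100 uM, 8 conc., as positive control.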

[3] = CCTE_Shafer_MEA_acute_spike_number: CCTE's Neural Acute Assay for Total Number of Spikes, Shafer Lab (AID 2284008);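 for AC50: curve fitted for decrease in spike count so AC50 reflects inhibitors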
Outline: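 Rat cortical cultures, DIV 13/15, 37 C. 40 min baseline rec, cpd 0.03-40 uM, 40 min post-dose rec. Band-pass 300-5000 Hz, spike threshold 8x rms; % change in spike count per well, DMSO neg ctrl, loss-of-signal fit.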

[4] = CCTE_Shafer_MEA_acute_firing_rate_mean: CCTE's Neural Acute Assay for Mean Firing Rate, Shafer Lab (AID 2284009);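 note: analyzed for loss of signal so actives lower firing rate relative to DMSO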
Outline: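 Primary rat cortical neurons on 16-electrode MEA wells were exposed on DIV 13 or 15 to compound (0.03-40 uM). Spike counts per recording time, averaged over electrodes, were compared between 40-min baseline and 40-min post-exposure recordings as percent change.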

[5] = CCTE_Harrill_HTTr_Viability_MCF7: CCTE's 6-hour Cell Viability Assessment for the High-Throughput Transcriptomics (HTTr) Platform, in MCF-7 cells cultured in DMEM + 10% fetal bovine serum, Harrill Lab (AID 2284010)
Outline: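 PI exclusion, high-content imaging; 8-pt dilution series, 6 h exposure; bidirectional fit vs DMSO (neg. ctrl/baseline); gain of signal = loss of membrane integrity.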

[6] = CCTE_Harrill_HTTr_Apoptosis_MCF7: CCTE's 6-hour Apoptosis Assessment for the High-Throughput Transcriptomics (HTTr) Platform, in MCF-7 cells cultured in DMEM + 10% fetal bovine serum, Harrill Lab (AID 2284011)
Outline: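 Read-out: CellEvent Caspase 3/7 Green signal by high content imaging, gain-of-signal indicating apoptosis. MCF-7 cells, DMEM + 10% FBS, eight-point dilution series, 6 h exposure. Curves fitted bidirectionally relative to DMSO negative control.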

[7] = CCTE_Shafer_MEA_acute_burst_number: CCTE's Neural Acute Assay for Single-Electrode Bursts, Shafer Lab (AID 2284013)
Outline: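 Primary rat cortical neurons on 16-electrode MEA wells, DIV 13 or 15, exposed to compound (0.03-40 uM; ≥3 wells); 40-min recordings at 37 C before and after treatment. Burst count expressed as percent change from baseline, DMSO as negative control.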

[8] = CCTE_Harrill_HTTr_CellCount_MCF7: CCTE's Cell Proliferation Assessment for the High-Throughput Transcriptomics (HTTr) Platform, Harrill Lab (AID 2284012; active = hit-call score of the fitted dose curve at least 0.9, where 1 is the maximum;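 note: count of Hoechst-stained nuclei per well by high-content imaging in MCF-7 cells; cells exposed to compound for six hours; intended direction is loss of nuclei count meaning fewer cells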)
Outline: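 Readout: Hoechst nuclear count by high-content imaging. MCF-7, 8-point dilution series, 6 h exposure. Bidirectional fit vs DMSO baseline.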

Measured: AC50

CO/C=C(/C(=O)OC)c1ccccc1COc1cccc(C(F)(F)F)n1
inactive: [2] | [5] | [6]
active: [1] 1.3 µM | [3] 278 nM | [4] 280 nM | [7] 239 nM

Oc1ccc(C(c2ccc(O)cc2)(C(F)(F)F)C(F)(F)F)cc1
inactive: [5] | [6] | [7]
active: [1] 21.6 µM | [3] 3170 nM | [4] 3160 nM

CCCCCCCCCC[N+](C)(C)CCCCCCCCCC
inactive: [5] | [8] | [7]
active: [1] 26.4 µM | [2] 28 µM | [3] 2810 nM | [4] 2880 nM

CCC(C)(c1ccc(O)cc1)c1ccc(O)cc1
active: [1] 25.9 µM
not listed: [2]
inactive: all other assays above

CCNc1nc(NC(C)C)nc(SC)n1
inactive: [1] | [5] | [6]

CC#Cc1cc(C)nc(Nc2ccccc2)n1
active: [3] 4070 nM | [4] 4060 nM | [7] 2850 nM
inactive: [5] | [6] | [8]

CCOCCOC(C)=O
inactive: [5] | [6] | [8]

O=C(O)C(F)(F)C(F)(F)C(F)(F)C(F)(F)C(F)(F)F
not listed: [1] | [2]
inactive: all other assays above

O=S(=O)(O)C(F)(F)C(F)(F)C(F)(F)C(F)(F)C(F)(F)C(F)(F)F
inactive: [5] | [6] | [8]

Clc1ccc(Cl)cc1
inactive: [5] | [6]

Cc1cccc(C)c1N
inactive: [5] | [6] | [8]

ClC1=C(Cl)[C@]2(Cl)[C@@H]3[C@@H](Cl)[C@H]4O[C@H]4[C@@H]3C1(Cl)C2(Cl)Cl
inactive: [5] | [6] | [8]
active: [3] 106 nM | [4] 107 nM | [7] 54 nM

CC(C)C(=O)OCC(C)(C)C(OC(=O)C(C)C)C(C)C (centres undefined)
inactive: [3] | [4] | [7]

Nc1ccc(-c2ccc(N)cc2)cc1
inactive: [3] | [4] | [7]

c1ccc(-c2ccccc2)cc1
not listed: [1] | [2]
inactive: all other assays above

CCCCCCOC(=O)c1ccccc1C(=O)OCCCCCC
inactive: [5] | [6] | [8]

Clc1ccc(C(c2ccccc2Cl)C(Cl)(Cl)Cl)cc1 (centres undefined)
inactive: [5] | [6] | [8]

Cc1cc(O)ccc1Cl
inactive: [5] | [6] | [8]

CCOP(=S)(OCC)SCSC(C)(C)C
inactive: [5] | [6] | [8]

Clc1ccc(C(Cl)(Cl)Cl)cc1
not listed: [1] | [2]
inactive: all other assays above

Cc1ccc(O)c(C)c1
inactive: [5] | [6] | [8]

CN(C)CCO
inactive: [3] | [4] | [5] | [6] | [7]

Oc1ccc(Cl)cc1Cl
inactive: [5] | [6]

CN(C)c1nc(=O)n(C2CCCCC2)c(=O)n1C
inactive: [5] | [6]

Cc1cc(-c2ccc(N)c(C)c2)ccc1N
inactive: [5] | [6] | [8]

Cc1ccccc1O
inactive: [5] | [6] | [8]

Cc1cc2c3c(c1)C(c1ccccc1)=N[C@@H](NC(=O)c1ccncc1)C(=O)N3CC2
inactive: [5] | [6] | [8]

Nn1cnnc1
inactive: [5] | [6] | [8]

ClC1=C(Cl)[C@]2(Cl)[C@@H]3[C@@H]4C[C@@H]([C@H]5O[C@@H]45)[C@@H]3[C@@]1(Cl)C2(Cl)Cl
active: [3] 476 nM | [4] 489 nM | [7] 508 nM
inactive: [5] | [6]

C=CC(N)=O
not listed: [1] | [2]
inactive: all other assays above

CCCN(CCC)N=O
not listed: [1] | [2]
inactive: all other assays above

O=NN(c1ccccc1)c1ccccc1
inactive: [5] | [6]

Cc1cccc([N+](=O)[O-])c1
inactive: [5] | [6]

O=C(NC(=O)c1cc(F)c(F)cc1Cl)Nc1cc(F)ccc1N1CCC(C(=O)O)CC1
inactive: [5] | [6]

Sc1ccccc1
inactive: [5] | [6] | [8]

O=S(=O)(O)C(F)(F)C(F)(F)C(F)(F)C(F)(F)F
inactive: [5] | [6] | [8]

C1CC2OC2CC1C1CO1 (centres undefined)
inactive: [5] | [6]
